Measurements as given in the supplement of paper PMC10849652.
The full data set covers some 8,800 targets. This sample favours those with a hit. About 0.5% of all pairs of compound and target were hits. Values without a mark were called inactive.

Assays:
Experiment in all cases: log2 fold change, soluble protein after heating vs DMSO (PISA); higher = thermal stabilisation; K562 lysate, 10 uM; active = over 0.2 and 3.5 SD of the protein, either way, in both replicates (recomputed)
lapatinib = compound: CS(=O)(=O)CCNCc1ccc(-c2ccc3ncnc(Nc4ccc(OCc5cccc(F)c5)c(Cl)c4)c3c2)o1 [lapatinib]
Summary of the method: (§1)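 To prepare the extract, K562 pellets were dounce-homogenised in PBS pH 7.4 with 1 mM MgCl2, giving crude material at 1 mg/mL protein. This was treated with 10 μM compound for 30 min, then heated in aliquots for 3 min over 48°C-58°C before pooling and addition of NP-40 to 0.5% at 4°C. Centrifugation at 21,000xg for 90 min left soluble protein in the supernatant, which TMTpro 16plex LC-MS/MS quantified with equalised channel sums. Results are log-two fold changes in thermal stability compared with solvent controls, from duplicates.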

pictilisib = compound: CS(=O)(=O)N1CCN(Cc2cc3nc(-c4cccc5[nH]ncc45)nc(N4CCOCC4)c3s2)CC1 [pictilisib]
Summary of the method: as §1

crizotinib = compound: C[C@@H](Oc1cc(-c2cnn(C3CCNCC3)c2)cnc1N)c1c(Cl)ccc(F)c1Cl [crizotinib]
Summary of the method: as §1

[1] = compound: C[C@H](C1=CC=C(C=C1)C(=O)NC2=C3C=CNC3=NC=C2)N
Summary of the method: as §1

duvelisib = compound: C[C@H](Nc1ncnc2nc[nH]c12)c1cc2cccc(Cl)c2c(=O)n1-c1ccccc1 [duvelisib]
Summary of the method: as §1

gandotinib = compound: Cc1cc(Nc2cc(CN3CCOCC3)c3nc(C)c(Cc4ccc(Cl)cc4F)n3n2)n[nH]1 [gandotinib]
Summary of the method: as §1

tozasertib = compound: Cc1cc(Nc2cc(N3CCN(C)CC3)nc(Sc3ccc(NC(=O)C4CC4)cc3)n2)n[nH]1 [tozasertib]
Summary of the method: as §1

doramapimod = compound: Cc1ccc(-n2nc(C(C)(C)C)cc2NC(=O)Nc2ccc(OCCN3CCOCC3)c3ccccc23)cc1 [doramapimod]
Summary of the method: as §1

bafetinib = compound: Cc1ccc(NC(=O)c2ccc(CN3CC[C@H](N(C)C)C3)c(C(F)(F)F)c2)cc1Nc1nccc(-c2cncnc2)n1 [bafetinib]
Summary of the method: as §1

[2] = compound: Cc1cccc(CC(=O)N2CCc3c2ccc(-c2cn(C)c4ncnc(N)c24)c3F)n1
Summary of the method: as §1

Chain of UniProt P00352 (P00352 whole entry, looked up): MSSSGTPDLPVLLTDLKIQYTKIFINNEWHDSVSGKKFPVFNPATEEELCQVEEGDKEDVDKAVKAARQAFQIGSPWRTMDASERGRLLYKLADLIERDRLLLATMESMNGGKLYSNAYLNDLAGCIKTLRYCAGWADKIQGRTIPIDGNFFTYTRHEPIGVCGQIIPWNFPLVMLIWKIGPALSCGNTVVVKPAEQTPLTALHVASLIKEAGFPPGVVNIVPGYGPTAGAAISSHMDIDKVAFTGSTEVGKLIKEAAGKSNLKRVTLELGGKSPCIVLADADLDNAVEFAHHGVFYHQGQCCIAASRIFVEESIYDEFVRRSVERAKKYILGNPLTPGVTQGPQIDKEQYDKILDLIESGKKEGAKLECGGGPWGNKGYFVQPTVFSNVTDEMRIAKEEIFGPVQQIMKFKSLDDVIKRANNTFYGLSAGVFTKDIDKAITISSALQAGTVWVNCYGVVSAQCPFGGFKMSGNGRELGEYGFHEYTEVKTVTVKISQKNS
Chain of UniProt P07311 (P07311 whole entry, looked up): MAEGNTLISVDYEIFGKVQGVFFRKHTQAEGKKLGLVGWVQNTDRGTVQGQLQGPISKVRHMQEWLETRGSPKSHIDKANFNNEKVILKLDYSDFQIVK
Chain of UniProt P35611 (P35611 whole entry, looked up): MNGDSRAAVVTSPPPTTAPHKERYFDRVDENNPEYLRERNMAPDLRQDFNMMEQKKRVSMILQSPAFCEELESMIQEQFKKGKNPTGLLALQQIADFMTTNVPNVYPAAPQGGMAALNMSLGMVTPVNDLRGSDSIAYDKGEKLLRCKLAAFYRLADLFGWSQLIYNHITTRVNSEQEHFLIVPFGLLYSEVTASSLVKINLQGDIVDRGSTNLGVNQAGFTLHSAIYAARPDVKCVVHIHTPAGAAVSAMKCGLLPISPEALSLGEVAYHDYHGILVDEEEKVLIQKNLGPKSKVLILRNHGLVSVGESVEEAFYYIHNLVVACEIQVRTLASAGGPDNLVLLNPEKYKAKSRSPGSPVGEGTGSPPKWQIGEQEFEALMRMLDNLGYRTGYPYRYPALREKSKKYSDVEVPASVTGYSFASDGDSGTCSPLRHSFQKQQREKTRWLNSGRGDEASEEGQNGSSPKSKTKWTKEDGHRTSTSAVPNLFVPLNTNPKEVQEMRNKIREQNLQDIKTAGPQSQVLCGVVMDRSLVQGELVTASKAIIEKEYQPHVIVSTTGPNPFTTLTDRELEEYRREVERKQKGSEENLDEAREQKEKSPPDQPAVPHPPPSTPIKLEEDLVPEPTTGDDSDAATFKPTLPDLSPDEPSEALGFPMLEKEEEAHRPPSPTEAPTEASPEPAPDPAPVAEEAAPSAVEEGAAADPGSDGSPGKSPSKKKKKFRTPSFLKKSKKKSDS
Chain of UniProt Q96BM9 (Q96BM9 whole entry, looked up): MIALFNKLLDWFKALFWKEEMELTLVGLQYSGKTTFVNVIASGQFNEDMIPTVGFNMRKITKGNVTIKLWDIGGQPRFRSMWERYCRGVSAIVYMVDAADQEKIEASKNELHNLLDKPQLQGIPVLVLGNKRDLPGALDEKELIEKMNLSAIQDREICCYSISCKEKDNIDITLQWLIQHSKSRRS
Chain of UniProt Q9BTT0 (Q9BTT0 whole entry, looked up): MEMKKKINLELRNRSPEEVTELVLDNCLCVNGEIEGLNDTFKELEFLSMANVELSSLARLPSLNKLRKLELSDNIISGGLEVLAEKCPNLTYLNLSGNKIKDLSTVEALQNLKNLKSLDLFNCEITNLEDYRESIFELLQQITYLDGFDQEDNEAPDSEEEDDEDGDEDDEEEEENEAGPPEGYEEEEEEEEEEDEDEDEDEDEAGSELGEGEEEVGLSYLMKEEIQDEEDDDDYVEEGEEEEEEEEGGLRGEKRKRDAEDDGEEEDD
Chain of UniProt Q92685 (Q92685 whole entry, looked up): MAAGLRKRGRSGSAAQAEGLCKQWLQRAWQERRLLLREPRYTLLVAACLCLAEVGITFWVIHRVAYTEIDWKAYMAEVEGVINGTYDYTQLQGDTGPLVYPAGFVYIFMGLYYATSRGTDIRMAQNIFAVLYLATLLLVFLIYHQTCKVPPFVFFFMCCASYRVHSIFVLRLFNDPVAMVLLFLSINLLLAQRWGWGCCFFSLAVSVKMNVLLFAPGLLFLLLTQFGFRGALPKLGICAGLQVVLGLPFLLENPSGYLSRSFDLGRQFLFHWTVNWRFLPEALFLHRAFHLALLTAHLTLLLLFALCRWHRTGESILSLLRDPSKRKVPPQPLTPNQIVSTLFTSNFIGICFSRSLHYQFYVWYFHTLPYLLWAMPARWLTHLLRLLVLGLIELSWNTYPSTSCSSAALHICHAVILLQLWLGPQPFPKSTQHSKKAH
Chain of UniProt O60488 (O60488 whole entry, looked up): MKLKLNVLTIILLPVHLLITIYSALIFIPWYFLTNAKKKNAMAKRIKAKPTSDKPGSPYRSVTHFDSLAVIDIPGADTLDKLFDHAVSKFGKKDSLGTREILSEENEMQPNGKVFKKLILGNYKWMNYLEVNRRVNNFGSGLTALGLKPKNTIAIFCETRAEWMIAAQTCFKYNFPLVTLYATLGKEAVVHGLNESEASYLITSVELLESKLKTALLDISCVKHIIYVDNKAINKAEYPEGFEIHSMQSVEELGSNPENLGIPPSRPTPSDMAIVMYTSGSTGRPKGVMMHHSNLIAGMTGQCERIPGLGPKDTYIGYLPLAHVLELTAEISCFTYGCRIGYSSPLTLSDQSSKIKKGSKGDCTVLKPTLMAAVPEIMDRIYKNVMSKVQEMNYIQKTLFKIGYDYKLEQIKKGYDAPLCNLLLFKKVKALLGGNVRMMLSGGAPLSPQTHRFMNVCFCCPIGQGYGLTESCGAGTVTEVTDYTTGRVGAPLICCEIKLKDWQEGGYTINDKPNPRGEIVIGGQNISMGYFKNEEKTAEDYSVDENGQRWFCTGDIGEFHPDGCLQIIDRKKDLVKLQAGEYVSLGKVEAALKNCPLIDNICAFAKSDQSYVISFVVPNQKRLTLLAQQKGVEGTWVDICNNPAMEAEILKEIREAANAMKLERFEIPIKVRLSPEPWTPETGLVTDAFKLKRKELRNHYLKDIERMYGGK
Chain of UniProt Q9UNA0 (Q9UNA0 whole entry, looked up): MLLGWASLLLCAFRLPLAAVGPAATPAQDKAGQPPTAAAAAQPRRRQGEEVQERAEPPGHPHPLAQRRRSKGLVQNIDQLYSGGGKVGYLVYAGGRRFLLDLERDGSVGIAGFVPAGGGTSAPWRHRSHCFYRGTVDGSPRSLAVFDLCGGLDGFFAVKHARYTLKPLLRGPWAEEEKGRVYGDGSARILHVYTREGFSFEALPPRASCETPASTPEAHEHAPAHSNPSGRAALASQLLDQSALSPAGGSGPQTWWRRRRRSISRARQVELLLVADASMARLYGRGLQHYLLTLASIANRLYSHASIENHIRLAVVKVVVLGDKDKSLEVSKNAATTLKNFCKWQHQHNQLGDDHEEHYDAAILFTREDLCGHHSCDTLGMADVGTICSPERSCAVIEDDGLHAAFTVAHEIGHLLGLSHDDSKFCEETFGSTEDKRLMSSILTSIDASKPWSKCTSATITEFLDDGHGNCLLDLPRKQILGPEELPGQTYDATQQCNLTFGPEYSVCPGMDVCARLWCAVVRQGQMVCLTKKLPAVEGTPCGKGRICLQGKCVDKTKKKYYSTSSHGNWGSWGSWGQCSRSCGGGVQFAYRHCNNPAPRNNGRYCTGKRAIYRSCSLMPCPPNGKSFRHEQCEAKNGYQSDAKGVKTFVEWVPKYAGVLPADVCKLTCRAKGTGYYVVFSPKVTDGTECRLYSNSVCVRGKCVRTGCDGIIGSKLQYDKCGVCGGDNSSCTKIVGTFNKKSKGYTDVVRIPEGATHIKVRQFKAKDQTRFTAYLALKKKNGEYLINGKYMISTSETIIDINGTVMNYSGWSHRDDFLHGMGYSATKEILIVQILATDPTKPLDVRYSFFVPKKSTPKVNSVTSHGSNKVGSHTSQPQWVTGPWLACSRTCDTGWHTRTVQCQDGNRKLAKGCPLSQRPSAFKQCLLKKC
Chain of UniProt P42330 (P42330 whole entry, looked up): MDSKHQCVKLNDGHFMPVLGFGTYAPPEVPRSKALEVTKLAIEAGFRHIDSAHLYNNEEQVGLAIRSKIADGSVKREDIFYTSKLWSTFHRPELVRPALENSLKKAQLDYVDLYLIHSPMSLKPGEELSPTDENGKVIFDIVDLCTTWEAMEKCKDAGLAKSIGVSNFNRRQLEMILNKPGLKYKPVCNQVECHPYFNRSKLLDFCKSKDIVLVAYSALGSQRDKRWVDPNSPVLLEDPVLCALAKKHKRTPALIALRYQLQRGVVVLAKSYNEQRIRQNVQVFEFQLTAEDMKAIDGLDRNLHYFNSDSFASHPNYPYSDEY
Chain of UniProt P10398 (P10398 whole entry, looked up): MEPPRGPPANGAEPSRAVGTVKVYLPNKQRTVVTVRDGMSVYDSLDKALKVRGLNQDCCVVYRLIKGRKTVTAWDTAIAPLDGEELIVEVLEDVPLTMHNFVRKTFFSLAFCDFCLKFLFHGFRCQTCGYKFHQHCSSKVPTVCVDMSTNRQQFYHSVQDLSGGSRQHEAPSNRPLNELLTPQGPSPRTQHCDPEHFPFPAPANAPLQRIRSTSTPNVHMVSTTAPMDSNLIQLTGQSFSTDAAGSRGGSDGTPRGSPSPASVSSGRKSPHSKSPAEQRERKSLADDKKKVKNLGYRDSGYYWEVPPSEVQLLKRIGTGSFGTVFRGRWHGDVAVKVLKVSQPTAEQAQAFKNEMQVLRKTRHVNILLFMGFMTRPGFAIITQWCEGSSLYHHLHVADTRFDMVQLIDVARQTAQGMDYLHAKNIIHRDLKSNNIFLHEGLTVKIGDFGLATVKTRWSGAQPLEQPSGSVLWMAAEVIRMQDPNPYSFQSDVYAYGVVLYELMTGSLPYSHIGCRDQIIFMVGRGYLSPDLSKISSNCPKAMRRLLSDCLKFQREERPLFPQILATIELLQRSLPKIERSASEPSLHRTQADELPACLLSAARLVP
Chain of UniProt Q9BQI0 (Q9BQI0 whole entry, looked up): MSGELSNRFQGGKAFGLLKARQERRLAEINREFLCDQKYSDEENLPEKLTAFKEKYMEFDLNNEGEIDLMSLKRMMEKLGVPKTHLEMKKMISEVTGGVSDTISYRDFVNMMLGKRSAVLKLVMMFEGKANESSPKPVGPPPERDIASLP

Target	log2 fold change (lapatinib)	log2 fold change (pictilisib)	log2 fold change (crizotinib)	log2 fold change [1]	log2 fold change (duvelisib)	log2 fold change (gandotinib)	log2 fold change (tozasertib)	log2 fold change (doramapimod)	log2 fold change (bafetinib)	log2 fold change [2]
ACSL4 (UniProt O60488)	0.008	0.028	-0.042	-0.016	0.026	-0.065	0.002	0.025	-0.093	-0.003
AIMP2 (UniProt Q13155)	-0.006	0.015	-0.047	0.05	-0.018	-0.12	0.041	0.029	-0.03	-0.032
ABHD12 isoform 2 (UniProt Q8N2K0)	-0.006	-0.069	-0.04	0.078	-0.057	-0.095	0.06	0.04	0.062	-0.063
AIP (UniProt O00170)	-0.004	-0.026	0.021	0.41 (active)	-0.031	-0.019	-0.012	-0.022	0.055	-0.043
AKAP8L (UniProt Q9ULX6)	0.017	-0.018	0.053	-0.05	0.038	0.033	0	-0.153	0.016	0.011
ADD1 isoform 3 (UniProt P35611)	-0.017	0.003	0.014	-0.011	0.014	-0.001	-0.002	0.002	0.002	-0.019
AP5B1 (UniProt Q2VPB7)	0.095	-0.046	0.069	0.034	-0.012	-0.092	-0.028	0.272	-0.056	0.047
ACTG1 (UniProt I3L4N8)	-0.072	-0.209	-0.066	-0.039	0.13	-0.159	0.083	-0.065	-0.183	-0.096
AGL (UniProt P35573)	-0.004	0	-0.019	0.115	-0.013	-0.094	0.014	0.029	-0.037	-0.059
AMD1 (UniProt P17707)	-0.125	0.056	0.035	-0.099	0.12	0.107	0.05	0.316	-0.07	0.048
ARAP1 (UniProt Q96P48)	-0.022	-0.046	-0.065	-0.03	-0.002	0.014	-0.005	0.063	-0.016	0.034
AKR1C3 (UniProt P42330)	-0.03	-0.024	-0.039	-0.014	-0.036	0.052	-0.003	0.022	0.022	-0.026
ALG13 (UniProt Q9NP73)	0.017	-0.002	-0.12	-0.075	0	0.044	-0.091	-0.015	-0.025	0.127
ADAMTS5 (UniProt Q9UNA0)	-0.102	-0.015	-0.139	-0.843 (active)	-0.004	0.332	0.011	0.04	-0.211	0.33
ASCC2 (UniProt Q9H1I8)	-0.012	0.049	-0.044	0.048	0.04	-0.026	0.023	-0.007	-0.205	-0.002
ACOX1 isoform 2 (UniProt Q15067)	-0.003	-0.003	-0.004	-0.112	-0.012	0.167	0.043	0.024	-0.01	0.054
AGTPBP1 (UniProt Q9UPW5)	0.008	-0.103	-0.121	0.018	0.009	-0.271	0.028	0.007	0.001	0.113
ANP32E (UniProt Q9BTT0)	-0.026	0.003	0.007	-0.017	0.015	0.013	0.041	-0.017	-0.003	-0.032
ANKRD54 (UniProt Q6NXT1)	0.038	-0.008	0.058	0.01	0.008	0.049	-0.002	0.044	-0.029	-0.007
ABHD13 (UniProt Q7L211)	-0.059	0.049	0.197	-0.593 (active)	0	0.193	-0.044	-0.104	-0.197	0.184
ARAF (UniProt P10398)	-0.019	0.011	-0.041	-0.045	-0.025	-0.077	-0.007	0.006	-0.047	-0.031
ANAPC7 (UniProt Q9UJX3)	-0.017	0.002	-0.029	-0.009	-0.018	-0.042	-0.019	0.023	-0.036	0.002
ACYP1 (UniProt P07311)	-0.001	-0.044	0.024	0.236 (active)	0.005	-0.051	0.016	0.009	0.005	-0.091
ALDH1A1 (UniProt P00352)	0.002	-0.068	0.004	0.05	-0.023	-0.111	-0.006	-0.015	0.061	-0.164
ALG3 (UniProt Q92685)	-0.069	0.031	-0.057	-0.15	-0.104	0	-0.04	0.037	-0.061	0.261
ASB6 (UniProt Q9NWX5)	-0.04	-0.029	0.01	0.093	0.008	-0.065	-0.159	0.004	-0.055	-0.028
ANKRD30A (UniProt Q9BXX3)	-0.228	0.028	0.128	-0.155	-0.038	1.59 (active)	0.281	-0.068	0.069	0.918
ARL8A (UniProt Q96BM9)	-0.11	0.038	0.091	0.426 (active)	-0.078	0	-0.063	-0.005	-0.016	-0.088
AIF1L (UniProt Q9BQI0)	0.047	0.046	0.039	0.069	-0.075	-0.171	-0.105	-0.037	-0.122	0.101
